Assay results as given in the supplement of paper PMC10849652.
Of roughly 7,900 targets only a part is listed; those with a hit were picked by preference. About 0.6% of all pairs of compound and target were hits. Values without a mark were called inactive.

What was measured:
Assay in all cases: log2 fold change, soluble protein after heating vs DMSO (PISA); higher = thermal stabilisation; K562 cells, 10 uM, 30 min; active = over 0.2 and 3.5 SD of the protein, either way, in both replicates (recomputed)
IRAK-1-4 Inhibitor I = compound: C1COCCN1CCN2C3=CC=CC=C3N=C2NC(=O)C4=CC(=CC=C4)[N+](=O)[O-] [IRAK-1-4 Inhibitor I]
How it was run: (§1)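 K562 cells at 2×10^6 cells/mL were exposed to 10 μM compound for 30 min, then aliquots were heated for 3 min across 48°C-58°C, pooled, and extracted in PBS containing 0.5% NP-40 at 4°C. The supernatant after 21,000xg for 90 min was taken as soluble protein and measured by TMTpro 16plex LC-MS/MS with channel sums equalised. Thermal stability is reported relative to control samples, with values from duplicates. Fold changes are given on a log2 scale.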

ibrutinib = compound: C=CC(=O)N1CCC[C@@H](n2nc(-c3ccc(Oc4ccccc4)cc3)c3c(N)ncnc32)C1 [ibrutinib]
How it was run: as §1

[1] = compound: CC(=O)c1cnc2ccc(-c3cc(Cl)c(O)c(Cl)c3)nc2c1N[C@H]1CC[C@H](CN(C)C)CC1
How it was run: as §1

ralimetinib = compound: CC(C)(C)Cn1c(N)nc2ccc(-c3[nH]c(C(C)(C)C)nc3-c3ccc(F)cc3)nc21 [ralimetinib]
How it was run: as §1

[2] = compound: CC(C)(O)CC(=O)NCCn1ccc2ncnc(Nc3ccc(Oc4cccc(C(F)(F)F)c4)c(Cl)c3)c21
How it was run: as §1

[3] = compound: CC(C)C1=C2N=C(C=C(N2N=C1)NCC3=CC=CC=C3)NCCCCCCN
How it was run: as §1

[4] = compound: CC(C)C[C@@H](C=O)NC(=O)[C@H](CC(C)C)NC(=O)[C@H](CC(C)C)NC(=O)OCc1ccccc1
How it was run: as §1

pinometostat = compound: CC(C)N(C[C@H]1O[C@@H](n2cnc3c(N)ncnc32)[C@H](O)[C@@H]1O)[C@H]1C[C@@H](CCc2nc3cc(C(C)(C)C)ccc3[nH]2)C1 [pinometostat]
How it was run: as §1

[5] = compound: CC1=C(C(CC(=O)N1)C2=CC=C(C=C2)C(F)(F)F)C(=O)NC3=C(C=C4C(=C3)C=NN4)F
How it was run: as §1

[6] = compound: CC1=C(C2=C(C=C1)C(=O)C3=CC=CC=C3N2CCCN)C
How it was run: as §1

[7] = compound: CC1=C(C=C(C=C1)NC(=O)C2=CC(=CC=C2)C(C)(C)C#N)NC3=CC4=C(C=C3)N=CN(C4=O)C
How it was run: as §1

[8] = compound: CC1=C(C=C(C=C1)NC(=O)C2=CC(=CC=C2)N(C)C)NC(=O)C3=CC=C(C=C3)O
How it was run: as §1

[9] = compound: CC1=CC=C(C=C1)SC2=C3C=C(SC3=CN=C2)C(=O)N
How it was run: as §1

[10] = compound: CC1=NC(=CC=C1)C2=C(N=C(N2)C(C)(C)C)C3=CC4=NC=CN=C4C=C3
How it was run: as §1

Nexturastat A = compound: CCCCN(Cc1ccc(C(=O)NO)cc1)C(=O)Nc1ccccc1 [Nexturastat A]
How it was run: as §1

vemurafenib = compound: CCCS(=O)(=O)Nc1ccc(F)c(C(=O)c2c[nH]c3ncc(-c4ccc(Cl)cc4)cc23)c1F [vemurafenib]
How it was run: as §1

[11] = compound: CCCS(=O)(=O)Nc1ccc(F)c(C(=O)c2c[nH]c3ncc(Cl)cc23)c1F
How it was run: as §1

[12] = compound: CCCc1cc(C)[nH]c(=O)c1CNC(=O)c1cc(-c2ccnc(N3CCN(C)CC3)c2)cc2c1cnn2C(C)C
How it was run: as §1

givinostat = compound: CCN(CC)Cc1ccc2cc(COC(=O)Nc3ccc(C(=O)NO)cc3)ccc2c1 [givinostat]
How it was run: as §1

barasertib = compound: CCN(CCCOc1ccc2c(Nc3cc(CC(=O)Nc4cccc(F)c4)[nH]n3)ncnc2c1)CCOP(=O)(O)O [barasertib]
How it was run: as §1

UniProt Q9UHB9, sequence (Q9UHB9 whole entry, looked up): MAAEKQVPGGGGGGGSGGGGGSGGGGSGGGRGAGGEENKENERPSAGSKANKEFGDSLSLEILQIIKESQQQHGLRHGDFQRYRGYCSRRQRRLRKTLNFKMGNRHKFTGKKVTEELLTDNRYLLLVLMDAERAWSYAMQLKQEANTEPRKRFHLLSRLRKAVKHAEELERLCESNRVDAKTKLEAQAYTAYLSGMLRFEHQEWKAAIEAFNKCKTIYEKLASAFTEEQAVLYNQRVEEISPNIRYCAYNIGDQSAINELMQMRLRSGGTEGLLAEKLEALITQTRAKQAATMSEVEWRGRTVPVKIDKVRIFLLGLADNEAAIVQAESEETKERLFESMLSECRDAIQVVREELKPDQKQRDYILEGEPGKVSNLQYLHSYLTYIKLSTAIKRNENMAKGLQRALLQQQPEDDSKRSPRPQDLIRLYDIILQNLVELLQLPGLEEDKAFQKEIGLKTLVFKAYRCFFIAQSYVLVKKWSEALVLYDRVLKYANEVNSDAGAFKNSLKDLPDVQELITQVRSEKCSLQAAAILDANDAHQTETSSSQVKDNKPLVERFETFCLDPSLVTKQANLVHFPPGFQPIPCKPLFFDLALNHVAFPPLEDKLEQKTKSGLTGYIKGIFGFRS
UniProt A6NHR9, sequence (A6NHR9 whole entry, looked up): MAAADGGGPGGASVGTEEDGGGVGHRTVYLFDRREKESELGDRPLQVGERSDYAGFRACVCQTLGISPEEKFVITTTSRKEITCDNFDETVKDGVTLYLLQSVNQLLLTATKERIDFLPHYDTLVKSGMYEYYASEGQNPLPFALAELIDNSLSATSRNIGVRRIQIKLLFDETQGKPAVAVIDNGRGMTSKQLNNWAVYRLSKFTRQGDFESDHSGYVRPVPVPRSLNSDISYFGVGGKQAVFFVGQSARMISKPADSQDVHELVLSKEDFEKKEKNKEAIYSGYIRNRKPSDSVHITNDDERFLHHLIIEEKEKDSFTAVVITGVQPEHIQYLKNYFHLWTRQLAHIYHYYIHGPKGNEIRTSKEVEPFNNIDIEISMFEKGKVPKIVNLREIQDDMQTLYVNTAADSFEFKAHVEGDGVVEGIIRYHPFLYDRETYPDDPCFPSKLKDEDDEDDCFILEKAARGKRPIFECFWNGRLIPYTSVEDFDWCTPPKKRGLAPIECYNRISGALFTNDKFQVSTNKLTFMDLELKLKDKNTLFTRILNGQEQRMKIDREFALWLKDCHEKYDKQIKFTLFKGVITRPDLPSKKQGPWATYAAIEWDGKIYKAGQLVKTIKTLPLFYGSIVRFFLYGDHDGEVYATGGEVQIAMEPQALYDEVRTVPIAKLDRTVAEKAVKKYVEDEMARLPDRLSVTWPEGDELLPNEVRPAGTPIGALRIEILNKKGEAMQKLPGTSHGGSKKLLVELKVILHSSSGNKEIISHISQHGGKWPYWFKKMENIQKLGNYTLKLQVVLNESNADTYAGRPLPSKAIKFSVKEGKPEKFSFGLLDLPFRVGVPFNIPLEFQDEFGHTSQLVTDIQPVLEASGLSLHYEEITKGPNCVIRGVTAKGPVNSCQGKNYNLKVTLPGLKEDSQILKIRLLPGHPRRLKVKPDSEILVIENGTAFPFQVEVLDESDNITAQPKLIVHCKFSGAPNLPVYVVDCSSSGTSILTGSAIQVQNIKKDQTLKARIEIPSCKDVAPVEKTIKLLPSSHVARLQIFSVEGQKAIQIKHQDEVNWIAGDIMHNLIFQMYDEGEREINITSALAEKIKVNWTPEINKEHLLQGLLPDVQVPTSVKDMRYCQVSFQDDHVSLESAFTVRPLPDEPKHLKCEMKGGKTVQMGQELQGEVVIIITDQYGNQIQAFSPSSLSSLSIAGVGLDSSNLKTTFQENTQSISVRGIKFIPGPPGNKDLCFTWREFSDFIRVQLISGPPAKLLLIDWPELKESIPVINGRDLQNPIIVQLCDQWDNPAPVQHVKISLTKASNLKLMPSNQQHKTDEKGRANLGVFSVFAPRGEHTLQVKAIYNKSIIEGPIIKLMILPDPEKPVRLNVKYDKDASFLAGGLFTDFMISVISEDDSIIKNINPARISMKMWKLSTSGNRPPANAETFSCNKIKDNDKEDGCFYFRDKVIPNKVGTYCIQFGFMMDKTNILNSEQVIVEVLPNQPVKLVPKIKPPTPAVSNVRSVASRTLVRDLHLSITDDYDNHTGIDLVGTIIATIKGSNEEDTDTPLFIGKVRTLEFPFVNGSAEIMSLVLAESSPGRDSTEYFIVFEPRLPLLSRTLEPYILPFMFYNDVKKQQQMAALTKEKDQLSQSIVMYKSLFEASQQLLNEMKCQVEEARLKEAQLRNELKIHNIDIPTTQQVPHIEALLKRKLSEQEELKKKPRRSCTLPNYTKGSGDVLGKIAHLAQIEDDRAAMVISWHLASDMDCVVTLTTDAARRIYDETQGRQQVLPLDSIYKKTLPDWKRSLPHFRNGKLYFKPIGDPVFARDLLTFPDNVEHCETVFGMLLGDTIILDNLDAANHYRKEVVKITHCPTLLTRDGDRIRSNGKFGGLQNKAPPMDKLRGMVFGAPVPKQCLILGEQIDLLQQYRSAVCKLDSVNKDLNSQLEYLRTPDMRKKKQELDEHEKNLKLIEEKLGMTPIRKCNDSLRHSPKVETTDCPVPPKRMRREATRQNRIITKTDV
UniProt Q9P2R7, sequence (Q9P2R7 whole entry, looked up): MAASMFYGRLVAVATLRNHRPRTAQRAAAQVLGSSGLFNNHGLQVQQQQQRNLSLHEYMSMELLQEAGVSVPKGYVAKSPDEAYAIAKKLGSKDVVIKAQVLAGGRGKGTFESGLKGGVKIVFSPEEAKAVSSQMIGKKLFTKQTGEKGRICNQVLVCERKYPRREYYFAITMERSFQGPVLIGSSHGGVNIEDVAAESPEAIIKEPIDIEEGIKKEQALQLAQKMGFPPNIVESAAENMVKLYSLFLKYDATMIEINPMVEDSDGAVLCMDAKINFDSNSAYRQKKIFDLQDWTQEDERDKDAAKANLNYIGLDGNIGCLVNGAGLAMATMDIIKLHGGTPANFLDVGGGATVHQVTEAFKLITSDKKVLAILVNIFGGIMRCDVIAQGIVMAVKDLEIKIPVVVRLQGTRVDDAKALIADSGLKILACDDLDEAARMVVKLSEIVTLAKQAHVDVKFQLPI
UniProt P51692, sequence (P51692 whole entry, looked up): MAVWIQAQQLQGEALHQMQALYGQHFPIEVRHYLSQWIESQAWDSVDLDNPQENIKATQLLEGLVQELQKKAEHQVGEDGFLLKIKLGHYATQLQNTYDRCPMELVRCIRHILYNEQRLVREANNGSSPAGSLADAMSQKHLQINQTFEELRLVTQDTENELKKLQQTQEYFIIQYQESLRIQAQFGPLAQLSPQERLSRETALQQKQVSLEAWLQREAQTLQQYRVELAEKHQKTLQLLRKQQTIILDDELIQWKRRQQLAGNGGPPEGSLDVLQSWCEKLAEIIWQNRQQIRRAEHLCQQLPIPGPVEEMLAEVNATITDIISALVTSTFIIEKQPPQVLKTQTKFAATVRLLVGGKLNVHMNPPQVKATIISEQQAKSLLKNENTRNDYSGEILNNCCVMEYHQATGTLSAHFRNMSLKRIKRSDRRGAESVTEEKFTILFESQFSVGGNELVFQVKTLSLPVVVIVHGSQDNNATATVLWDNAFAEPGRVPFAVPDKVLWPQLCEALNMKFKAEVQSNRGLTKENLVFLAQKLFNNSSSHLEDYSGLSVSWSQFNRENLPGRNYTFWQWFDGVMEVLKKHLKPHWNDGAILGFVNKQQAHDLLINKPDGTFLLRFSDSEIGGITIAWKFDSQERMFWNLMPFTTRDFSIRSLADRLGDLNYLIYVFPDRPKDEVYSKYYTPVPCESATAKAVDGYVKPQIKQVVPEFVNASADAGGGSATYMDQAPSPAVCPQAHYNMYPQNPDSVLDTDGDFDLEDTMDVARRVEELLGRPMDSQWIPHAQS
UniProt Q8IWZ8, sequence (Q8IWZ8 whole entry, looked up): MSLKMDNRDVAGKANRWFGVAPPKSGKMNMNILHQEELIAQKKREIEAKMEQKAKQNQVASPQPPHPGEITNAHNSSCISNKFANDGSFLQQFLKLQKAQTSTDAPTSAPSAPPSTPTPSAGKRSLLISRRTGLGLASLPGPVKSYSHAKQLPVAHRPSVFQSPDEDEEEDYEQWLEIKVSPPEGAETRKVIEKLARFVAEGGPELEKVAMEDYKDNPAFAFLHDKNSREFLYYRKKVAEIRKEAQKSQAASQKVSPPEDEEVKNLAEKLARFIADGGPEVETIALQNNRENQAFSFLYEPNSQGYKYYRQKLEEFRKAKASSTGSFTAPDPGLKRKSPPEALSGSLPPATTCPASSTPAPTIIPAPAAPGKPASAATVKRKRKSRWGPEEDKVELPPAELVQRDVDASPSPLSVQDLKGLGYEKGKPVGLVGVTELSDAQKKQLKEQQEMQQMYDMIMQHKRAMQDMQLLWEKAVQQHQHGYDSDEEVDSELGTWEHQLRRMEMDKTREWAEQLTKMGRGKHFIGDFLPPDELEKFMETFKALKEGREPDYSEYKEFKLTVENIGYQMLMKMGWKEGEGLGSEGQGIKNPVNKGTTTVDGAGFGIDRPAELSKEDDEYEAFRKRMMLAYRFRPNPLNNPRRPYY
UniProt Q9NYB0, sequence (Q9NYB0 whole entry, looked up): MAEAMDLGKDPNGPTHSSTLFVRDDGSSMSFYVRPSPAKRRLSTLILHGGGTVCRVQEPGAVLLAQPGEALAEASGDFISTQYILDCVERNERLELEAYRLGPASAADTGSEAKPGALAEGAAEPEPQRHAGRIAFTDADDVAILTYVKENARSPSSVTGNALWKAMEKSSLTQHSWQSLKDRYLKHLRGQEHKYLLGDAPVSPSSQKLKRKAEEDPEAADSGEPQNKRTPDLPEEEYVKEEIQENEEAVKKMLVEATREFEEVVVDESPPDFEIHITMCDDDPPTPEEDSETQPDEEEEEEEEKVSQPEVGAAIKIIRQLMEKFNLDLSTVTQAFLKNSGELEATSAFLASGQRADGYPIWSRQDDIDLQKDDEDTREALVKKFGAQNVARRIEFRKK

Target | log2 fold change (IRAK-1-4 Inhibitor I) | log2 fold change (ibrutinib) | log2 fold change [1] | log2 fold change (ralimetinib) | log2 fold change [2] | log2 fold change [3] | log2 fold change [4] | log2 fold change (pinometostat) | log2 fold change [5] | log2 fold change [6] | log2 fold change [7] | log2 fold change [8] | log2 fold change [9] | log2 fold change [10] | log2 fold change (Nexturastat A) | log2 fold change (vemurafenib) | log2 fold change [11] | log2 fold change [12] | log2 fold change (givinostat) | log2 fold change (barasertib)
SMCHD1 (UniProt A6NHR9) | -0.268 | -0.007 | -0.344 | 0.108 | 0.068 | -0.067 | 0.038 | 0.092 | -0.08 | 0.406 | -0.067 | 0 | 0.089 | -0.039 | 0.126 | 0.057 | 0.141 | 0.155 | 0.101 | -0.168
SPART (UniProt Q8N0X7) | 0.008 | -0.033 | -0.084 | 0.02 | -0.058 | -0.056 | -0.011 | 0.034 | -0.04 | 0.128 | 0.007 | -0.027 | 0.055 | -0.014 | 0.005 | -0.046 | 0.088 | -0.025 | 0.001 | 0.037
SMG1 (UniProt Q96Q15) | -0.088 | 0.021 | -0.002 | 0.012 | 0.002 | 0.007 | -0.014 | -0.06 | 0.045 | 0.054 | -0.068 | -0.048 | 0.031 | 0.012 | 0.045 | 0.029 | 0.077 | -0.096 | 0.05 | 0.075
THYN1 (UniProt Q9P016) | -0.032 | -0.028 | 0.039 | -0.01 | 0.036 | -0.046 | 0.025 | 0.004 | -0.033 | 0.331 (active) | 0.008 | 0.013 | 0.003 | 0.056 | -0.022 | -0.004 | -0.004 | 0.003 | -0.135 | 0.008
SORT1 (UniProt Q99523) | 0.044 | 0.044 | 0.031 | -0.005 | -0.027 | -0.202 | -0.028 | -0.03 | -0.002 | -0.019 | -0.042 | 0.013 | -0.006 | -0.012 | -0.038 | -0.003 | -0.008 | -0.072 | -0.003 | 0.015
SRP68 (UniProt Q9UHB9) | -0.118 | -0.037 | 0.014 | 0.071 | -0.065 | -0.272 | 0.065 | 0.145 | -0.016 | -0.345 (active) | 0.028 | -0.062 | 0 | 0.018 | 0.125 | 0.063 | 0.091 | 0.064 | 0.075 | 0.078
SLC25A38 (UniProt Q96DW6) | 0.005 | -0.001 | 0.003 | -0.053 | 0.035 | 0.049 | -0.018 | -0.03 | 0.012 | 0.01 | 0.075 | -0.011 | -0.047 | 0.076 | -0.012 | -0.059 | -0.019 | -0.145 | -0.004 | 0.014
SSB (UniProt P05455) | -0.006 | -0.038 | -0.209 | 0.017 | 0.001 | -0.038 | 0.011 | -0.005 | 0.071 | -0.474 (active) | -0.02 | 0.024 | -0.026 | 0.024 | 0.019 | -0.003 | 0.003 | 0.036 | -0.175 | 0.074
SRSF2 (UniProt Q01130) | -0.069 | 0.016 | -0.073 | 0.01 | 0.055 | 0.03 | 0.09 | 0.022 | 0.02 | -0.02 | -0.023 | 0.053 | -0.033 | -0.032 | 0.036 | -0.046 | -0.025 | -0.023 | 0.005 | -0.007
SUCLA2 (UniProt Q9P2R7) | 0.02 | -0.045 | 0.014 | -0.021 | -0.151 | -0.107 | -0.033 | -0.034 | -0.021 | 0.022 | -0.038 | -0.018 | 0.003 | 0.06 | -0.083 | 0.047 | 0.008 | -0.02 | -0.003 | 0.064
SMPD4 isoform 4 (UniProt Q9NXE4) | -0.034 | -0.044 | 0.12 | -0.072 | -0.095 | -0.279 (active) | 0.005 | -0.002 | -0.019 | 0.038 | 0.022 | -0.011 | 0.075 | 0.112 | 0.075 | 0.02 | 0.058 | -0.034 | 0.066 | 0.13
TCOF1 isoform 4 (UniProt Q13428) | -0.009 | -0.034 | -0.13 | 0.028 | 0.023 | -0.042 | -0.083 | 0.024 | 0.015 | -0.664 (active) | -0.03 | 0.015 | -0.028 | -0.019 | -0.001 | -0.029 | -0.012 | -0.004 | 0.056 | 0.006
SUGP1 (UniProt Q8IWZ8) | 0.008 | -0.024 | -0.08 | -0.023 | -0.003 | -0.127 | 0.061 | -0.017 | 0.011 | -0.003 | -0.006 | -0.021 | 0.033 | 0.065 | 0.056 | 0.121 | 0.096 | -0.001 | 0.095 | 0.068
TBC1D5 isoform 2 (UniProt Q92609) | -0.022 | -0.01 | -0.009 | 0.023 | -0.179 | -0.325 (active) | 0.076 | 0.003 | 0.01 | 0.02 | -0.051 | -0.048 | -0.013 | 0.018 | 0.01 | 0.048 | 0.112 | -0.033 | 0.049 | 0.022
STAT5B (UniProt P51692) | -0.153 | -0.146 | 0.018 | 0.121 | -0.401 | -0.119 | 0.044 | -0.095 | -0.109 | -0.022 | -0.165 | -0.102 | 0.222 | 0.111 | 0.014 | 0.046 | 0.08 | 0.101 | 0.145 | 0.113
TERF2IP (UniProt Q9NYB0) | -0.023 | -0.009 | -0.151 | 0.038 | 0.034 | -0.147 | 0.058 | 0.024 | 0.007 | -0.33 (active) | -0.023 | -0.012 | 0.02 | 0.013 | 0.057 | 0.184 | 0.001 | -0.017 | -0.009 | 0.021
